# Results as given in PubChem BioAssay AID488838 (National Center for Advancing Translational Sciences (NCATS), 2010).
# Inconclusive results are not listed. Activity calls are given as the source filed them. The call rests on the fitted dose curve; in most records, active means well fitted inhibition curve with a large enough effect; inconclusive means small, poorly fitted or top-dose-only effect; inactive means flat fitted curve, though single readings scatter.
# Target: Luciferin 4-monooxygenase (Photinus pyralis) (UniProt P08659)
# Sequence (P08659 whole entry, looked up, canonical isoform): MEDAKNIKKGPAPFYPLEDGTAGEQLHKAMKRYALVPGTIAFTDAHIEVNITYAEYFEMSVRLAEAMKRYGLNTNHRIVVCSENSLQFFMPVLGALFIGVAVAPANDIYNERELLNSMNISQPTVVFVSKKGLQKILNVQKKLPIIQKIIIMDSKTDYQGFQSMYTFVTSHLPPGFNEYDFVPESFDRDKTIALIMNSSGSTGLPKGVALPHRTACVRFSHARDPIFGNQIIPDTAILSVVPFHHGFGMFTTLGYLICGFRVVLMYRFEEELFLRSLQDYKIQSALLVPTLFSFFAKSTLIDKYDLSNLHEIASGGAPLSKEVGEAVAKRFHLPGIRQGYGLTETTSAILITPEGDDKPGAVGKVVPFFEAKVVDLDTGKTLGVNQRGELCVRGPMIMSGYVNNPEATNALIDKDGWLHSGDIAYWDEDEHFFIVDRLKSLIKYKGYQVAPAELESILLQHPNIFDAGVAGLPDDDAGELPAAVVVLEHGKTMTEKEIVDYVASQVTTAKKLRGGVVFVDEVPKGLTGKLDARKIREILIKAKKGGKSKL
# Assay: Counterscreen Assay for Enhancers of SMN2 Splice Variant Expression: Interaction with Luciferase Reporter for Further Probe SAR
# Conditions: purified firefly luciferase, luminescence, 5 min; series mostly up to 57.5 µM
# Excerpt: NIH Chemical Genomics Center [NCGC] NIH Molecular Libraries Probe Production centers Network [MLPCN] MLPCN Grant: R03 MH084179-01 Assay Submitter (PI): Elliot Androphy NCGC Assay Overview: Spinal muscular atrophy (SMA) is caused by insufficient levels of the survival motor neuron protein SMN. The SMN locus on chromosome 5q13 contains two inverted copies of SMN called SMN1 and SMN2 which are 99% identical at the amino acid level. SMN1 is a fully functional protein and SMN2 skips exon 7 90% of the time. Skipping of exon 7 produces non-functional protein product. 10% of the SMN2 protein includes exon 7 and is fully functional. In the SMA disease state, mutations in the SMN1 locus are the cause of the disease state. Because only 10% of SMN2 is of the fully functional form, it is not sufficient to overcome the deficiency produced by the loss of the SMN1 product. A therapy that either increases the amount of SMN2 product made increases the inclusion of exon 7 has been proposed for the treatment of SMA. We have designed an assay to identify small molecules that can increase the amount of functional SMN2 product by appending a luciferase reporter gene after the native SMN2 gene, such that inclusion of exon 7 in the expressed product places the luciferase sequence in frame, thus generating functional luciferase enzyme. One potential source of false positives in the primary screening assay is stabilization of the reporter luciferase via direct binding. This assay attempts to identify such compounds by screening directly for luciferase activity in the absence of the cellular system.
# NCGC Assay Protocol Summary: The primary screen utilizes a luciferase reporter gene assay, combining the promoter and splicing based cassettes in tandem with the major portion of the native SMN1 cDNA, and then transfected into HEK293 cells. Compounds that modulate luciferase signal presumably modulate expression of […]. In this assay, we utilize purified firefly luciferase in lieu of a cellular reporter to identify compounds interacting directly with luciferase in the primary screen. Sequence, Parameter, Value, Description (1) Reagent, 2.5 uL, Enzyme in buffer (note A) (2) Compound, 23 nL, From stock solutions (3) Time, 5 minutes, Room temp (4) Reagent#2.5 ul, Luciferase detection reagent (note B) (5) Detector, 1 sec integrate, Luminescent read on Viewlux (note C) Sigma enzyme (1 mg) considered to be MW 61,000 diluted in 357 ul assay buffer to 50 uM stock. A - Enzyme and buffer consists of 50 mM Tris-acetate pH 7.6, 10 mM Mg acetate 0.05% BSA, 0.01% Tween and 5 nM firefly luciferase B - Detection reagent = britelite plus diluted 1:10 in PBS C - Viewlux settings were 1 second integration medium sensitivity Keywords: Spinal muscular atrophy, SMA, SMN2, high throughput screening, MLSMR, MLPCN, NIH Roadmap, qHTS and NCGC
row,Compound,Potency
1,NC(=O)C1CCN(c2nc(-c3cccc4sc5ccccc5c34)cs2)CC1,31.8 µM (active)
2,NC(=O)C1CCN(c2nc(-c3cccc(Br)c3)cs2)CC1,31.8 µM (active)
3,Cc1ccc(-c2nnc(N3CCC(C(N)=O)CC3)s2)cc1,16 µM (active)
4,CC(=O)Nc1ccc(-c2csc(N3CCC(C(N)=O)CC3)n2)cc1,inactive
5,CCOC(=O)C1CCN(c2nc(-c3ccc(Br)cc3)cs2)CC1,inactive
6,CS(=O)(=O)N1CCN(c2nc(-c3ccc(Br)cc3)cs2)CC1,inactive
7,N#Cc1ccccc1-c1csc(N2CCC(C(N)=O)CC2)n1,inactive
8,Cc1cnc(N2CCC(C(N)=O)CC2)nc1-c1cccc(N(C)C)c1,inactive
9,CC(=O)C1CCN(c2ncc(-c3cccc(N(C)C)c3)s2)CC1,5.05 µM (active)
10,NC(=O)C1CCN(c2nccc(-c3ccc(Br)cc3)n2)CC1,25.3 µM (active)
11,NC(=O)C1CCN(c2ncc(-c3ccc4c(c3)OCCO4)s2)CC1,5.05 µM (active)
12,CC(C)Oc1cccc(-c2ccnc(N3CCC(C(N)=O)CC3)n2)c1,10.1 µM (active)
13,CN(C)c1ccc(-c2csc(N3CCC(C(N)=O)CC3)n2)cc1,inactive
14,NC(=O)C1CCN(c2ncc(-c3ccc4c(c3)OCCCO4)s2)CC1,2.84 µM (active)
15,NC1CCN(c2nc(-c3ccc(Br)cc3)cs2)CC1,2.01 µM (active)
16,NC(=O)C1CCN(c2nc(-c3cccc(C(F)(F)F)c3)cs2)CC1,inactive
17,O=C(c1ccco1)N1CCN(c2nc(-c3ccc(Br)cc3)cs2)CC1,inactive
18,NC(=O)C1CCN(c2nnc(-c3ccc(Br)cc3)s2)CC1,inactive
19,NC(=O)C1CCN(c2nc(-c3ccc(C(F)(F)F)cc3)cs2)CC1,20.1 µM (active)
20,COc1ccc(-c2csc(N3CCC(C(N)=O)CC3)n2)cc1OC,inactive
21,Brc1ccc(-c2csc(N3CCC(c4nn[nH]n4)CC3)n2)cc1,16 µM (active)
22,NC(=O)C1CCN(c2ncc(-c3ccc(Br)cc3)s2)CC1,4.01 µM (active)
